PubChem BioAssay (NCATS)
Inconclusive results are not listed. A call without a number means that no potency is given here. The source made the active and inactive calls. Unless noted, the call rests on the fitted dose curve; in most records, active means well fitted curve in the direction sought with a large enough effect; inconclusive means small, poorly fitted or top-dose-only effect, or another doubt; inactive means no such curve, though single readings can be large; an effect the other way counts as inactive or inconclusive.

Legend:
[1] = qHTS Assay for Identification of Small Molecule Agonists for Thrombopoietin (TPO) Signaling Pathway (AID 917); further: potency means the concentration at half of the fitted maximal effect
Method in brief: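 Stimulation at the TPO EC50 (26 pM final) was used to detect activators. Ba/F3 mouse cells bearing human TPO receptor and a luciferase reporter under the Glycoprotein IIb promoter were exposed to compounds for 24 hrs at 37 C.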

[2] = Confirmation and Secondary Assay for Modulators of Hemoglobin Beta Chain Splicing at IVS2 705 locus (AID 930);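 further: HeLa cells stably expressing the EGFP-705 splicing reporter; series mostly up to about 46 µM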
Method in brief: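 Restored EGFP fluorescence after 2-day compound exposure reports splicing correction in IVS2-705 EGFP reporter HeLa cells; positive control was 500 nM splice-blocking PNA oligo. Signal measured as well total peak GFP intensity (488 nm excitation).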

[3] = target: Pyruvate kinase (Leishmania mexicana) (UniProt Q27686); assay: qHTS Validation Assay for Inhibitors of Leishmania Mexicana Pyruvate Kinase (AID 945); further: potency means the concentration at half of the fitted maximal effect
Sequence of Pyruvate kinase (Leishmania mexicana) (Q27686 2-499 E452W): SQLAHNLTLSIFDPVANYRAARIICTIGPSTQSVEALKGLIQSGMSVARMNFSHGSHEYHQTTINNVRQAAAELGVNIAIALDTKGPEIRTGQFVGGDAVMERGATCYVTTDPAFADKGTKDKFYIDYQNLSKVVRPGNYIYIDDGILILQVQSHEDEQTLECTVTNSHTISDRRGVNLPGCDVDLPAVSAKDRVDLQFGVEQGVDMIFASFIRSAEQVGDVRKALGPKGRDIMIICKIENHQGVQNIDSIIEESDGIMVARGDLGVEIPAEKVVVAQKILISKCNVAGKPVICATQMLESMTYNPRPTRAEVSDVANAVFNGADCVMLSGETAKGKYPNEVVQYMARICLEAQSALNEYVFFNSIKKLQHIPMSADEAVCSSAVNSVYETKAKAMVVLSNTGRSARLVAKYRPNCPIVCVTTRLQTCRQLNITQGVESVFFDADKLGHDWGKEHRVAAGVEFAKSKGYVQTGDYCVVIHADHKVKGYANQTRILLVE
Method in brief: (§1)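 Purified LmPYK (E451W mutant, 0.2 nM) was incubated 1 h at room temperature with 0.5 mM PEP and 0.1 mM ADP in 50 mM imidazole pH 7.2, 50 mM KCl, 7 mM MgCl2; ATP formed was read by PKLight luminescence, normalized to DMSO wells.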

[4] = target: Pyruvate kinase PKM (Homo sapiens) (UniProt P14618); assay: qHTS Assay for Activators of Human Muscle Pyruvate Kinase (AID 954; active means well fitted curve in the direction sought with a large enough effect, not every such curve was filed as active)
Sequence of Pyruvate kinase PKM (Homo sapiens) (P14618 whole entry, looked up): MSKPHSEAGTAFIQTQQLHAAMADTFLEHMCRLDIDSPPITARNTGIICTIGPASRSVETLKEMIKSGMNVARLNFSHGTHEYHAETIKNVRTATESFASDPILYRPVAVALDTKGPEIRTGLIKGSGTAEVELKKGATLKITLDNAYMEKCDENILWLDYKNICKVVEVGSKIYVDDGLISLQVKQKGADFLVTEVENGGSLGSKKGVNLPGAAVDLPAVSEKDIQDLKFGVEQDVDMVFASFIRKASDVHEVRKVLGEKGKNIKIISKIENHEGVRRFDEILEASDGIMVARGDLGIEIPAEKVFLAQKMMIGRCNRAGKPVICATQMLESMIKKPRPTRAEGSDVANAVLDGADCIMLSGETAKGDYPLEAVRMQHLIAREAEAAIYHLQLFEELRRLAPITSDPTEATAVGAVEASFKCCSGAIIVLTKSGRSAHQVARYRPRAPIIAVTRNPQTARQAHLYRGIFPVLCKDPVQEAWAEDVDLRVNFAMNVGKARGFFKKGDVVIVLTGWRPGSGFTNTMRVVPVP
Method in brief: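 A coupled luminescent readout tracked ATP made from ADP by purified PKM2. Final conditions included 0.1 nM enzyme, PEP and ADP at 0.5 and 0.1 mM, pH 7.2 imidazole buffer with BSA, and a one-hour room-temperature reaction.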

[5] = Cell Viability - LYMP2-001 (AID 921); further: series mostly up to about 92 µM; nearly all actives have a fitted effect of over 70% in size
Method in brief: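 Human lymphoblastoid LYMP2-001 cells, 2500 per well, in complete medium, treated 24 h at 37 C. Viability from cellular ATP by CellTiter-Glo luminescence; AC50 from Hill-equation fits of qHTS concentration-response.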

[6] = MultiTox-Fluor Cytotoxicity Assay - LYMP1-001 - Dead Cells (AID 946)
Method in brief: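 AC50 from Hill fit of concentration-response; data normalized to DMSO (basal) and 15 uM tetraoctylammonium bromide (100%). LYMP1-001 lymphoblastoid cells, 2500/well, 16 hr compound at 37 C; dead-cell protease fluorescence, Ex/Em 485/520.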

[7] = MultiTox-Fluor Cytotoxicity Assay - LYMP1-001 - Live Cells (AID 947)
[8] = Cell Viability - LYMP1-002 - Assay at 16 hr (AID 948)
Method in brief: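 LYMP1-002 human lymphoblastoid cells, 2500/well, were treated with compounds for 16 hr at 37 C in complete medium. Viability was read as intracellular ATP by CellTiter-Glo luminescence, and AC50 was derived from a Hill fit to concentration-response data.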

[9] = MultiTox-Fluor Cytotoxicity Assay - LYMP1-002 - Live Cells (AID 955);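 further: cells exposed to compound for 16 hours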
Method in brief: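 In this qHTS viability format, lymphoblastoid cells (LYMP1-002, human) received compound for 16 hr at 37 C. Fluorogenic GF-AFC cleavage by viable cells was detected at 405/510 nm after 1 h at room temperature.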

[10] = Cell Viability - LYMP1-003 - Assay at 24 hr (AID 963)
Method in brief: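 The lymphoblastoid line was treated with titrated compounds for 24 hours, and viable cell number estimated from luciferase-based ATP luminescence.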

[11] = Cell Viability - LYMP1-003 - Assay at 40 hr (AID 964); further: series mostly up to about 92 µM; nearly all actives have a fitted effect of over 60% in size
Method in brief: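 Acute toxicity is scored as a concentration-dependent loss of intracellular ATP in LYMP1-003 cells (2500/well, complete medium) after 40 hr at 37 C, measured by CellTiter-Glo luminescence; AC50 values derive from standard Hill modelling.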

[12] = Cell Viability - LYMP2-003 (AID 965);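 further: cells exposed to compounds for 24 h before reading; nearly all actives have a fitted effect of over 50% in size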
Method in brief: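 Human lymphoblastoid LYMP2-003 cells, 2500/well, exposed to compounds for 24 h at 37 C in complete medium. Viability read as intracellular ATP by CellTiter-Glo luminescence; AC50 from Hill-equation fits of qHTS concentration-response data.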

[13] = Cell Viability - LYMP2-004 (AID 966); further: nearly all actives have a fitted effect of over 65% in size
Method in brief: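 Viable-cell number estimated from ATP luminescence (CellTiter-Glo) in 2500 human lymphoblastoid cells/well after 24 hr at 37 C with compound. AC50 fitted to the standard Hill equation.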

[14] = Cell Viability - LYMP2-005 (AID 967); further: series mostly up to about 92 µM
Method in brief: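 Human lymphoblastoid LYMP2-005 cells, 2,500 per well in complete medium, rested 5 h at 37C then compound-treated 24 h at 37C. Intracellular ATP read by CellTiter-Glo luminescence after 30 min at room temperature; AC50 from Hill-equation fits of concentration-response data.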

[15] = Cell Viability - LYMP2-009 (AID 968); further: series mostly up to about 92 µM; nearly all actives have a fitted effect of over 55% in size
[16] = target: Muscarinic acetylcholine receptor M1 (Rattus norvegicus) (UniProt P08482); assay: qHTS Assay for Antagonists of Acetylcholine Muscarinic M1 Receptor: Measurement of IP-One Response (AID 944); further: nearly all actives have a fitted effect of over 75% in size
Sequence of Muscarinic acetylcholine receptor M1 (Rattus norvegicus) (P08482 whole entry, looked up): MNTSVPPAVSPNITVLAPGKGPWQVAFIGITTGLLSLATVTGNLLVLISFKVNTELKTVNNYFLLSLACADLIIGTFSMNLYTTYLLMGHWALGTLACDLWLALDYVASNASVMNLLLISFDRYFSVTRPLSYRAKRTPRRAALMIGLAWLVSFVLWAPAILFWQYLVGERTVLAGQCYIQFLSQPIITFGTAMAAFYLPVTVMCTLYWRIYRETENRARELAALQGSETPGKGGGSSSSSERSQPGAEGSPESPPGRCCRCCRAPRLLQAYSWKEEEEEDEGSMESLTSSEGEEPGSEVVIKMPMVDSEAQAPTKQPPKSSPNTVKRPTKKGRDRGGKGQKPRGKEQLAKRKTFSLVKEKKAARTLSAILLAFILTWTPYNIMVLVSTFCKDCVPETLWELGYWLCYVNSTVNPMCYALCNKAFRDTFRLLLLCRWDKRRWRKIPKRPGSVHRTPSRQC
Method in brief: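 Antagonism was measured as loss of carbachol-driven (EC80) IP1 accumulation in CHO cells carrying rat M1, using a homogeneous IP-One TR-FRET kit read at 620 and 665 nm.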

[17] = target: Pyruvate kinase (Leishmania mexicana) (UniProt Q27686); assay: qHTS Validation Assay for Activators of Leishmania Mexicana Pyruvate Kinase (AID 959)
Method in brief: as §1

[18] = target: Muscarinic acetylcholine receptor M1 (Rattus norvegicus) (UniProt P08482); assay: qHTS Assay for Antagonists of Acetylcholine Muscarinic M1 Receptor: Kinetic Measurement of Intracellular Calcium Response (AID 943);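 further: Fluo-4 calcium signal as peak divided by basal fluorescence over 4 min; series mostly up to about 35 µM; nearly all actives have a fitted effect of over 75% in size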
Method in brief: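 Quantitative HTS in CHO-M1 (rat receptor) cells: 10 min compound exposure ahead of 100 nM carbachol, Fluo-4 fluorescence followed 4 min, value expressed as peak-to-basal ratio.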

| Compound | Potency [1] | outcome [2] | Potency [3] | outcome [4] | outcome [5] | Potency [6] | outcome [7] | outcome [8] | outcome [9] | outcome [10] | Potency [11] | outcome [12] | outcome [13] | outcome [14] | outcome [15] | Potency [16] | outcome [17] | Potency [18] |
| --- | --- | --- | --- | --- | --- | --- | --- | --- | --- | --- | --- | --- | --- | --- | --- | --- | --- | --- |
| CN1CCC(=C2c3ccccc3CC(=O)c3sccc32)CC1 | inactive | inactive | inactive | inactive |  |  |  |  |  |  |  |  |  |  |  |  |  |  |
| CN1CCN(C2=Nc3cc(Cl)ccc3Nc3ccccc32)CC1 | inactive | inactive | inactive | inactive |  |  |  |  |  |  |  |  |  |  |  |  |  |  |
| NS(=O)(=O)c1cc2c(cc1Cl)NCNS2(=O)=O | inactive | inactive | inactive | inactive | inactive | inactive | inactive | inactive | inactive | inactive | inactive | inactive | inactive | inactive | inactive |  |  |  |
| CC(C)C(=O)Nc1ccc([N+](=O)[O-])c(C(F)(F)F)c1 | inactive | inactive | inactive | inactive | inactive | inactive | inactive | inactive | inactive | inactive | inactive | inactive | inactive | inactive | inactive |  |  |  |
| Cn1c(=O)c2c(ncn2C)n(C)c1=O | inactive | inactive |  | inactive | inactive | inactive | inactive | inactive | inactive | inactive | inactive | inactive | inactive | inactive | inactive | inactive |  |  |
| CCC1(c2ccccc2)C(=O)NCNC1=O | inactive | inactive |  | inactive | inactive | inactive | inactive | inactive | inactive | inactive | inactive | inactive | inactive | inactive | inactive |  |  |  |
| Cc1cc(C(C)(C)C)cc(C)c1CC1=NCCN1 | inactive | inactive | inactive | inactive |  |  |  |  |  |  |  |  |  |  |  |  |  |  |
| NCCCCCC(=O)O | inactive | inactive | inactive | inactive |  |  |  |  |  |  |  |  |  |  |  |  |  |  |
| O=c1c(-c2ccc(O)cc2)coc2cc(O)cc(O)c12 | 1.58 µM (active) | inactive | 12.6 µM (active) | inactive | inactive | inactive | inactive | inactive | inactive | inactive | inactive | inactive | inactive | inactive | inactive |  | inactive |  |
| Nc1ccn([C@H]2CC[C@@H](CO)O2)c(=O)n1 | inactive | inactive | inactive | inactive | inactive | inactive | inactive | inactive | inactive | inactive | inactive | inactive | inactive | inactive | inactive | inactive |  | inactive |
| Cc1cc(C(C)(C)C)c(O)c(C)c1CC1=NCCN1 | inactive | inactive | inactive | inactive |  |  |  |  |  |  |  |  |  |  |  |  |  |  |
| O=c1c(O)c(-c2ccc(O)c(O)c2)oc2cc(O)cc(O)c12 | inactive | inactive | inactive | inactive |  |  |  |  |  |  |  |  |  |  |  |  |  |  |
| Clc1ccc(C(c2ccccc2Cl)C(Cl)Cl)cc1 (stereo not drawn) | inactive | inactive | inactive | inactive | inactive | inactive | inactive | inactive | inactive | inactive | inactive | inactive | inactive | inactive | inactive |  |  |  |
| CC(C)Cc1ccc(C(C)C(=O)O)cc1 (stereo not drawn) | inactive | inactive | inactive | inactive |  |  |  |  |  |  |  |  |  |  |  |  |  |  |
| Nc1c2c(nc3ccccc13)CCCC2 | inactive | inactive | inactive | inactive | inactive | inactive | inactive | inactive | inactive | inactive | inactive | inactive | inactive | inactive | inactive |  |  |  |
| CN(C)c1nc(N(C)C)nc(N(C)C)n1 | inactive | inactive | inactive | inactive |  |  |  |  |  |  |  |  |  |  |  |  |  |  |
| COc1ccc2[nH]cc(CCNC(C)=O)c2c1 | inactive | inactive | inactive | inactive | inactive | inactive | inactive | inactive | inactive | inactive | inactive | inactive | inactive | inactive | inactive | inactive |  |  |
| Cc1ccccc1N1C(=O)c2cc(S(N)(=O)=O)c(Cl)cc2NC1C (stereo not drawn) | inactive | inactive | inactive | inactive |  |  |  |  |  |  |  |  |  |  |  |  |  |  |
| N[C@@H](Cc1c[nH]c2ccc(O)cc12)C(=O)O | inactive |  | inactive | inactive | inactive | inactive | inactive | inactive | inactive | inactive | inactive | inactive | inactive | inactive | inactive | inactive |  |  |
| O=C(c1ccc(F)cc1)C1CCN(CCn2c(=O)[nH]c3ccccc3c2=O)CC1 | inactive | inactive | inactive | inactive |  |  |  |  |  |  |  |  |  |  |  | inactive |  |  |
| NCCS(=O)(=O)O | inactive |  | inactive | inactive | inactive | inactive | inactive | inactive | inactive | inactive | inactive | inactive | inactive | inactive | inactive | inactive |  | inactive |
| CN1C(C(=O)Nc2ccccn2)=C(O)c2ccccc2S1(=O)=O | inactive | inactive | inactive | inactive |  |  |  |  |  |  |  |  |  |  |  |  |  |  |
| NC(=O)NO | inactive | inactive | inactive | inactive |  |  |  |  |  |  |  |  |  |  |  |  |  |  |
| Cn1c(=O)c2[nH]cnc2n(C)c1=O | inactive | inactive |  | inactive | inactive | inactive | inactive | inactive | inactive | inactive | inactive | inactive | inactive | inactive | inactive |  |  |  |
| NCCc1cnc[nH]1 | inactive | inactive | inactive | inactive |  |  |  |  |  |  |  |  |  |  |  | inactive |  | inactive |
